# Hit rate of the full screen: of about 320,000 compounds, about 2,100 (0.66%) were called active. Not shown: some 53% with an inconclusive outcome. Calls come from the whole dose curve; as a rule, active = well fitted inhibition curve with a large enough effect in the signal ratio, with a control signal flat (not every such curve was filed as active); inconclusive = small, poorly fitted or top-dose-only effect, or effect the other way, or a change in a side signal; inactive = flat fitted curve, though single readings scatter; the % refers to the signal ratio. Many of the other results were omitted from the sample, so actives are more common in it than they were.
# Test: qHTS Assay for Lipid Storage Modulators in Drosophila S3 Cells;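 for cell number change: cells counted by Cell Tracker Red CMTPX staining in the red channel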; for lipid storage change, negative = inhibition: % is set by controls: 0 for no effect and ±100 for the full control effect
# Details: BODIPY lipid droplet fluorescence, 18-24 h, cells fed with added oleic acid; cell number change: measured here: cell count max response; series mostly up to 46.1 µM
# Summary of the method: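 Laser-scanning cytometry quantifies lipid droplet accumulation (500–530 nm total intensity; droplet/cell object ratio) in oleic acid-fed (400 uM added) Drosophila S3 cells treated with a concentration series. 20 uM Triacsin C defined 100% inhibition.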
# Potency is the fitted concentration of half-maximal effect.
Structure (SMILES),Potency,cell number change,"lipid storage change, negative = inhibition"
O=C(Nc1ccc(Cl)cn1)c1cccc(S(=O)(=O)N2CCCCC2)c1,inactive,14.3%,–
COc1ccccc1COC(=O)c1ccc(S(=O)(=O)N2CCOCC2)cc1,inactive,-3.67%,–
CCc1ccc(-n2cnc3cc(C(=O)NCC(OC)OC)ccc32)cc1,inactive,2.84%,–
Cc1c(C(=O)N2CCN(CCc3ccccn3)CC2)oc2ccc(F)cc12,inactive,0.99%,–
CCOC(=O)Cn1c(=N)n(Cc2ccccc2F)c2ccccc21,18.4 µM (active),-1.47%,–
COc1cc(C(=O)O)cc(OC)c1OCc1cc(C(=O)O)oc1C,inactive,-10.9%,–
Cc1ccc(NC(=O)CC(C)CC2=NS(=O)(=O)c3ccccc3N2)cc1 (stereo not drawn),inactive,4.79%,–
COc1ccc(CNC(=O)CSc2nccn(-c3ccc(F)c(F)c3)c2=O)cc1,–,17.2%,-25.5% [at 0.0737 µM] (inactive)
CCOc1ccc(OCC)c(NC(=O)CCNS(=O)(=O)c2cc(Br)cnc2N)c1,1.3 µM (active),-2.69%,–
CCOC(=O)COc1ccc(Br)cc1/C=C/c1[nH]c(=O)[nH]c(=O)c1[N+](=O)[O-],inactive,-18.1%,–
O=C(O)c1cccc(S(=O)(=O)Nc2ccc3oc(=O)sc3c2)c1,inactive,4.14%,–
O=C(NCCN1CCN(C(=O)c2cccc([N+](=O)[O-])c2)CC1)C(=O)NCc1ccc(Cl)cc1,6.51 µM (active),-18.5%,–
C=CCN(C(=O)c1csnn1)C(C(=O)NC1CCCCC1)c1ccc(F)cc1 (stereo not drawn),inactive,11.7%,–
COc1cccc(CN2CCNC(=O)C2CC(=O)NCc2cn3cccc(C)c3n2)c1OC (stereo not drawn),inactive,-8.41%,–
CCOc1ccc(N2C(=O)C3ON(c4ccccc4)C(c4ccco4)C3C2=O)cc1 (stereo not drawn),inactive,-16.3%,–
COc1ccc(C(CCN(Cc2ccc(OC)c(OC)c2)C(C)=O)C(C)C)cc1 (stereo not drawn),0.82 µM (active),-13.5%,–
Fc1cnc(N2CCOCC2)nc1N1CCc2ccccc21,inactive,-10.6%,–
COc1ccc(C2CC(c3ccccc3)=NN2C(=O)COC(=O)CNC(=O)c2ccccc2)cc1 (stereo not drawn),14.6 µM (active),17%,–
CC(C)(C)C(=O)CC1(O)C(=O)N(Cc2ccc(Cl)cc2)c2ccccc21 (stereo not drawn),inactive,7.61%,–
O=C(CCc1nnc2n(Cc3ccc(Cl)cc3)c(=O)c3ccccc3n12)N1CCN(c2ccccn2)CC1,inactive,-18.3%,–

Structure (SMILES),Potency,cell number change,"lipid storage change, negative = inhibition"
Cc1ccc(-n2nnnc2SCCNS(=O)(=O)c2ccccc2)cc1C,inactive,-14.2%,–
CNC(=O)C(=O)Nc1cc2c3c(c1)CCC(=O)N3CCC2,inactive,-5.6%,–
O=C(Nc1ccc2c(c1)OCCO2)c1ccc(Cl)cc1Cl,inactive,-12.4%,–
O=C(Nc1ccon1)c1cc2ccccc2oc1=O,inactive,11.7%,–
NC(=O)c1cc(-c2csc(-c3cccnc3)n2)ccc1O,25.9 µM (active),5%,–
Cc1cc(C)n(-c2nnc(C)n2/N=C/c2ccccc2F)n1,inactive,19.1%,–
O=C1C2CCCN2C(c2cccs2)N1c1ccc(F)cc1 (stereo not drawn),inactive,-1.44%,–
CCc1nnc(NC(=O)CSc2nccn2-c2cccc(C)c2)s1,inactive,0.532%,–
COc1ccc(Br)cc1C(=O)NC(=S)Nc1ccc2[nH]c(=O)[nH]c2c1,inactive,-29.5%,–
O=C(O)C1CC=CCC1C(=O)Nc1cc(Cl)ccc1Cl (stereo not drawn),inactive,-10.1%,–
O=c1cc(-c2ccc3c(c2)OCCO3)oc2ccc(Cl)cc12,inactive,12.3%,–
CC(C)N(C(=S)Nc1cccc(C(F)(F)F)c1)C(C)c1ccccn1 (stereo not drawn),inactive,–,–
COc1ccc(OC)c(S(=O)(=O)N2CCC(C(=O)N3CCOCC3)CC2)c1,inactive,23.2%,–
CC(Sc1cccc(C(F)(F)F)c1)C(=O)NC(N)=O (stereo not drawn),inactive,10.6%,–
COc1ccc(CNC(=O)c2ccc(N3CCCC3=O)cc2)cc1,inactive,23.1%,–
CN(c1ccc(C(=O)N2CCOCC2)cc1)S(C)(=O)=O,25.9 µM (active),-14.6%,–
COCCCNC(=O)c1cccs1,inactive,12.5%,–
COc1cc(C(=O)Nc2ccc(C)cn2)ccc1OCC(=O)N1CCOCC1,20.6 µM (active),5.26%,–
COc1ccc(Br)cc1CN1CCCCCCC1,inactive,9.97%,–
CCOC(=O)Cc1csc(SCC(=O)NC(C)C23CC4CC(CC(C4)C2)C3)n1 (stereo not drawn),1.64 µM (active),5.41%,–

Structure (SMILES),Potency,cell number change,"lipid storage change, negative = inhibition"
CCOC(=O)C1[C@H]2C(=O)N(C(C)c3ccc(OC)cc3)C[C@]23C=C[C@H]1O3 (stereo partly drawn),inactive,-3.61%,–
CC(C)c1ccc(NC(=O)C(c2ccccc2)N2CCN(C(=O)c3ccco3)CC2)cc1 (stereo not drawn),20.6 µM (active),-35.1%,–
Cc1ccc(Cl)cc1N(CC(=O)Nc1cccc(N(C)S(C)(=O)=O)c1)S(C)(=O)=O,14.6 µM (active),-15.4%,–
COc1ccc(-n2nc3c(c2NC(=O)CBr)CSC3)cc1,inactive,13.3%,–
CCN(CC)C(c1ccc(F)cc1)c1nnnn1C1CCCCC1 (stereo not drawn),inactive,-7.83%,–
Cc1ccc(C(C[N+](=O)[O-])n2nc(C)cc2C)cc1 (stereo not drawn),inactive,28.9%,–
COc1cccc(NC(=O)C2C3C=CC4(O3)C2C(=O)N(CCCN2CCCCC2)C4C(=O)NC2CCCCC2)c1 (stereo not drawn),inactive,1.59%,–
O=C(NCC1CCCO1)C(=O)N/N=C\c1ccc2c(c1)OCO2 (stereo not drawn),inactive,-7.51%,–
C/C(=N\NC(=O)c1nn(C)c(C)c1Br)c1ccc(NC(=O)C2CCCC2)cc1,inactive,-25.5%,–
O=C(NC(Nc1nc2ccc([N+](=O)[O-])cc2s1)(C(F)(F)F)C(F)(F)F)c1cccnc1,inactive,-11%,–
CCSc1ccc(-c2ccco2)nn1,inactive,13.6%,–
Cc1ccc(NC(=O)N2CCCC(C(=O)O)C2)cc1 (stereo not drawn),inactive,-2.63%,–
CCCCCCCCCCOC(=O)C[N+](C)(C)C/C=C(/C)Cl,2.06 µM (active),-24.8%,–
O=C(O)c1ccc(-n2nnnc2SCc2ccccc2)cc1,inactive,17.8%,–
COc1cc([N+](=O)[O-])ccc1N1C(=O)C2C3C=CC(C4CC34)C2C1=O (stereo not drawn),inactive,-23.6%,–
COc1cc(CNC2CCCCCCC2)cc(Cl)c1OCC(N)=O,inactive,6.3%,–
COc1ccc(-c2ccc(NS(=O)(=O)c3cc([N+](=O)[O-])c(C)c([N+](=O)[O-])c3)cc2)nn1,inactive,-13.5%,–
COc1ccc(NS(=O)(=O)c2ccc3c(c2)oc(=O)n3C)cc1Cl,inactive,10.6%,–
CC(C)(C)C(=O)N1CCN(c2ccc(NC(=O)c3ccc([N+](=O)[O-])o3)cc2)CC1,inactive,19.6%,–
O=C(NC1=NCCS1)c1cccc(NC(=O)c2ccco2)c1,inactive,–,–

# — PubChem BioAssay AID2685 (National Center for Advancing Translational Sciences (NCATS), 2010)
